Results reported in PubChem BioAssay.
Calls of active or inactive are those of the source.

What was measured:
[1] = test system: PRMT1 (protein arginine N-methyltransferase 1); experiment: small molecules binding arginine methyltransferase PRMT1 – biochemical, small-molecule microarray, 635 nm fluorescence, primary screen (AID 1088); conditions: higher = more signal;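 note: binding of Prmt1 protein to compounds spotted on small-molecule microarray slides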
[2] = growth effects on S. cerevisiae YJM789 – YJM789 clinical isolate, OD600, 24 h, basal, primary screen (AID 1089); conditions: higher = more signal, called active from +8 up or from −8 down;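 note: growth of clinical yeast isolate S. cerevisiae YJM 789 seeded 1000 cells per well; test concentration not given here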
[3] = S. pombe growth modifiers, basal conditions – strain 972, OD600, 24 h, no modulator, primary screen (AID 1090);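 note: basal condition with compound alone and no growth modifier present; test concentration not given here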; conditions: S. pombe 972 growth, higher = more signal, called active from +8 up or from −8 down
[4] = budding yeast growth modifiers under rapamycin – strain BY4716, OD600, 96 h, primary screen (AID 1091); note: test concentration not given here; conditions: S. cerevisiae BY4716 + rapamycin, higher = more signal, called active from +8 up or from −8 down
[5] = biological target: Torsin-1A-interacting protein 2 (Homo sapiens) (UniProt Q8NFQ8); experiment: small molecules binding lysate-expressed LULL1 – cell lysate, human LULL1 lysate, 635/667 nm fluorescence, primary screen (AID 1092); conditions: small-molecule microarray, hLULL1 lysate binding, 635 nm fluorescence; higher = more signal;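 note: probe is lysate of COS7 cells overexpressing human LULL1; score merges per-feature 667 nm fluorescence with signal-to-noise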
Torsin-1A-interacting protein 2 (Homo sapiens), sequence (Q8NFQ8 whole entry, looked up): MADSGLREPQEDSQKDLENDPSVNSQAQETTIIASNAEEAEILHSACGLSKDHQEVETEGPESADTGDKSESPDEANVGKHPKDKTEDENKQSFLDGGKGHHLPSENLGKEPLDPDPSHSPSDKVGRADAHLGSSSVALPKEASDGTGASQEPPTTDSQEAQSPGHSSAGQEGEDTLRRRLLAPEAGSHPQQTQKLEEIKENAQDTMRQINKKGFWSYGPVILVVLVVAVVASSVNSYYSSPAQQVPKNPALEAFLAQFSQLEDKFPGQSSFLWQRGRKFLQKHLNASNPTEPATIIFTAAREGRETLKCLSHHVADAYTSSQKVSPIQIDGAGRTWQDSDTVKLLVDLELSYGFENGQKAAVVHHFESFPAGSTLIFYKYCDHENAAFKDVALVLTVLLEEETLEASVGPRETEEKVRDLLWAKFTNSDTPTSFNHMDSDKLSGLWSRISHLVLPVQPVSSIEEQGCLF

[6] = optical density change of DRC41 E. coli – strain DRC41, OD650, 24 h, E. coli filamentation project, primary screen (AID 1093);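 note: MC1000 strain lacking acrAB efflux and sulA so SOS filamentation is blocked; test concentration not given here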; conditions: E. coli DRC41 growth, higher = more signal, called active from +8 up or from −8 down
[7] = probe aLefty2 binding to arrayed compounds – biochemical, biotinylated probe, 635/667 nm fluorescence, primary screen (AID 1094); conditions: small-molecule microarray, higher = more signal;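 note: score merges spot fluorescence near 667 nm with spot signal-to-noise ratio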
[8] = test system: Noggin (protein binding on small-molecule microarray); experiment: small molecules binding Noggin protein – biochemical, 635/667 nm fluorescence, primary screen (AID 1095); conditions: 635 nm fluorescence, higher = more signal;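 note: score merges 667 nm feature fluorescence with signal to noise over triplicate slides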
[9] = biological target: Neurogenic locus notch homolog protein 3 (Homo sapiens) (UniProt Q9UM47); experiment: small molecules binding NOTCH3 protein – biochemical, 635/667 nm fluorescence, primary screen (AID 1096); conditions: small-molecule microarray, 635 nm fluorescence, higher = more signal
Neurogenic locus notch homolog protein 3 (Homo sapiens), sequence (Q9UM47 whole entry, looked up): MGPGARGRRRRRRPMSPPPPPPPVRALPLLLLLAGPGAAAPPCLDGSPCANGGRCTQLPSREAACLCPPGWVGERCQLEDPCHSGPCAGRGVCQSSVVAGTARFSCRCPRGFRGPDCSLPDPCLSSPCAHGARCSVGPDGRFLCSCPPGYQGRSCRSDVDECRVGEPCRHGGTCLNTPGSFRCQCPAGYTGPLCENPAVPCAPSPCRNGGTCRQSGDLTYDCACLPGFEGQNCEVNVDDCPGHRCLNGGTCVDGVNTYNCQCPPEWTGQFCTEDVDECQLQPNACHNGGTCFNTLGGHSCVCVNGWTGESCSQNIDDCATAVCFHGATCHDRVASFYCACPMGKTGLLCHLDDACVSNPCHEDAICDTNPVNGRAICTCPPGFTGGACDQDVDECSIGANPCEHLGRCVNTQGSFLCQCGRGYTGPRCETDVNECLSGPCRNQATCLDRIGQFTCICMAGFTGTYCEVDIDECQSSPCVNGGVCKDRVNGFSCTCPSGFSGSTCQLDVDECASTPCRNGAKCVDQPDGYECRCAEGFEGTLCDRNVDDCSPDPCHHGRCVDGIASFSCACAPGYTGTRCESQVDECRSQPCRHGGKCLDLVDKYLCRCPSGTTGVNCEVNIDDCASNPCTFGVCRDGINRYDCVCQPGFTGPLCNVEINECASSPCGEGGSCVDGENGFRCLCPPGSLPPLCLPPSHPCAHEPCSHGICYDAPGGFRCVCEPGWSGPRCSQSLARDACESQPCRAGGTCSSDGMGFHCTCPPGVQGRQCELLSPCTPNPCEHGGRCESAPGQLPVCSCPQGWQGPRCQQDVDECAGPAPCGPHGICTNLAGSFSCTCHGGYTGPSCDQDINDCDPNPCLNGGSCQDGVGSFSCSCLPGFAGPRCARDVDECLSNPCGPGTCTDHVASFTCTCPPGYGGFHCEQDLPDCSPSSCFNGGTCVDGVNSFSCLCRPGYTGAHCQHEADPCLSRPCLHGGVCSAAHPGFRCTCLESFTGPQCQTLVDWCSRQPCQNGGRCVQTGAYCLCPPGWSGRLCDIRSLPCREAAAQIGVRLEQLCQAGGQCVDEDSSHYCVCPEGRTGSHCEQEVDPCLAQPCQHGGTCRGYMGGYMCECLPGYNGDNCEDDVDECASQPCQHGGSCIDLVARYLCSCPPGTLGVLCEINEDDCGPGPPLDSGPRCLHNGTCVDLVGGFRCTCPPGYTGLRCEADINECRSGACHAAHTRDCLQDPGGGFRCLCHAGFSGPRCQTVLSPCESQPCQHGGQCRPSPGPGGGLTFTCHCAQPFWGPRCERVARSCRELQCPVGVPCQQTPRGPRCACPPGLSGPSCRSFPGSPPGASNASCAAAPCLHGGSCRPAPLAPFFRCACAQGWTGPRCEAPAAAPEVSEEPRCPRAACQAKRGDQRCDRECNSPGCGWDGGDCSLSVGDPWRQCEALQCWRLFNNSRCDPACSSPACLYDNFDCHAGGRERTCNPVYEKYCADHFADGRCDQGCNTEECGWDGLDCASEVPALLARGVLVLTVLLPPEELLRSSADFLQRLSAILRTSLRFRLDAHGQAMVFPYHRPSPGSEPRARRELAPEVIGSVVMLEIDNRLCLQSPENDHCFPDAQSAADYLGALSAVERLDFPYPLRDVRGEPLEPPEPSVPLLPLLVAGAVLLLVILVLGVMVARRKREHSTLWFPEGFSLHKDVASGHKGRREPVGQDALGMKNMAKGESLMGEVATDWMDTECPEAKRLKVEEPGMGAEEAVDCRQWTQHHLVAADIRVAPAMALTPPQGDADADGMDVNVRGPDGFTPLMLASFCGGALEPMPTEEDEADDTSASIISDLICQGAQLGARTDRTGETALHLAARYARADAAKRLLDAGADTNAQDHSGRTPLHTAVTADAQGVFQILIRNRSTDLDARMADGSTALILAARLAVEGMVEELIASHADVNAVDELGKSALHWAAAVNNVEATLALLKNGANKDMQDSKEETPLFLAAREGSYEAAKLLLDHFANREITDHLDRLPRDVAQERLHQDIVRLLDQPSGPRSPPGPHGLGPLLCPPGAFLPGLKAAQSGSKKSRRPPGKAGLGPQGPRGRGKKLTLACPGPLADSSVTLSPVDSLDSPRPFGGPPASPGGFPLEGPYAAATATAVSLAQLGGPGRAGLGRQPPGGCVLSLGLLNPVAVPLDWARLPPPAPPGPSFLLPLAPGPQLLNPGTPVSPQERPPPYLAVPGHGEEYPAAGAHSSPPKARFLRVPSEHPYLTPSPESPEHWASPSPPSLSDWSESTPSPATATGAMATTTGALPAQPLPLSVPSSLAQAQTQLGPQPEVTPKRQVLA

[10] = probe aEGFR binding to arrayed compounds – biochemical, biotinylated probe, 635/667 nm fluorescence, primary screen (AID 1097); conditions: small-molecule microarray, higher = more signal;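 note: probe is a biotinylated anti-EGFR antibody binding compounds printed on slides; score combines fluorescence near 667 nm and signal to noise of each spot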

SMILES	composite z-score [1]	z-score [2]	z-score [3]	z-score [4]	composite z-score [5]	z-score [6]	composite z-score [7]	composite z-score [8]	composite z-score [9]	composite z-score [10]
O=C(N1CCOCC1)[C@]1(CCS(=O)(=O)c2ccccc2)N=C(c2ccc(OCCCO)cc2)O[C@@H]1c1ccccc1	1.45	0.825 (inactive)	0.778 (inactive)	2.98 (inactive)	3.26	1.14 (inactive)	0.227	0.0673	1.08	0.0727
O=C1O[C@@H](c2ccccc2)[C@@H](c2ccccc2)N2[C@@H](c3ccc(OCCO)cc3)[C@]3(C(=O)Nc4ccc(C#CC5=CCCCC5)cc43)[C@@H](C(=O)Nc3nc4ccccc4s3)[C@H]12	1.56	2.22 (inactive)	1.59 (inactive)	1.57 (inactive)	1.86	-0.124 (inactive)	-0.673	1.11	1.02	-0.0613
Cc1ccc(S[C@]2(C(=O)NC(C)C)CC(=O)N(Cc3ccccc3)[C@@H]2c2ccc(CO)cc2)cc1	-0.251	-1.58 (inactive)	0.433 (inactive)	-0.632 (inactive)	0.228	1.31 (inactive)	-0.0593	-0.371	-0.312	-0.18
COCCCNC(=O)[C@]1(Cc2ccccc2CN=[N+]=[N-])N=C(c2ccc(OCCCO)cc2)O[C@@H]1c1ccccc1N=[N+]=[N-]	0.772	-0.499 (inactive)	1.07 (inactive)	4.98 (inactive)	2.27	1.11 (inactive)	0.862	0.0289	-0.217	0.371
[N-]=[N+]=Nc1ccccc1C[C@@]1(C(=O)NCC(O)CO)N=C(c2ccc(OCCCO)cc2)O[C@@H]1c1ccccc1N=[N+]=[N-] (stereo not given in full)	0.9	-0.961 (inactive)	0.0801 (inactive)	0.23 (inactive)	3.37	0.616 (inactive)	0.285	0.0196	0.298	0.0001
COCCOC(=O)N1C(=O)[C@@]2(c3cc(C#CCCO)ccc31)[C@H](c1ccc(O)cc1)N1[C@H](c3ccccc3)[C@H](c3ccccc3)OC(=O)[C@H]1[C@@H]2C(=O)NC[C@H](O)c1ccccc1	1.53	1.08 (inactive)	0.933 (inactive)	3.26 (inactive)	2.15	1.76 (inactive)	-0.195	0.697	1.03	-0.103
C=CCOC(=O)[C@@H]1[C@H]2C(=O)O[C@H](c3ccccc3)[C@H](c3ccccc3)N2[C@H](c2ccc(OCCOC(=O)[C@H]3C[C@H]4C(=O)N[C@@H](CCCCN(C)C)C(=O)N4[C@H]3c3cccc(OCCO)c3)cc2)[C@@]12C(=O)Nc1ccccc12	0.831	-0.292 (inactive)	1.12 (inactive)	0.171 (inactive)	0.729	-0.0426 (inactive)	0.0897	0.221	-0.414	-0.0039
COC(=O)[C@]1(Cc2ccccc2N=[N+]=[N-])N=C(c2ccc(OCCCO)cc2)O[C@@H]1c1ccccc1CN=[N+]=[N-]	1.56	-0.141 (inactive)	0.708 (inactive)	36.8 (active)	2.25	-0.763 (inactive)	0.021	1.23	0.963	0.0258
COc1ccc([Si](C)(C)[C@H]2[C@H](CCO)O[C@@]3(C(=O)N(Cc4ccccc4)c4ccc(NC(=O)[C@H](C)O)cc43)[C@@H]2C)cc1	1.44	2.75 (inactive)	0.215 (inactive)	5.82 (inactive)	2.24	0.25 (inactive)	0.0092	-0.227	0.149	0.148
COC(=O)[C@@]1(Cc2ccc(F)cc2)[C@H]2c3cc(C(=O)N(C)C)n(Cc4ccc(C(F)(F)F)nc4)c3C[C@H]2CN1C(=O)c1ccccc1	1.32	0.538 (inactive)	0.909 (inactive)	4.36 (inactive)	3.71	-0.366 (inactive)	0.317	0.108	1.02	0.379
Cc1ccc(S(=O)(=O)N2[C@@H](c3ccccc3)C(C(=O)O)=C[C@H]2C(C)(C)C)cc1	1.55	-0.601 (inactive)	-0.273 (inactive)	-0.802 (inactive)	2.88	-0.231 (inactive)	0.152	0.126	1.08	0.131
[N-]=[N+]=Nc1ccccc1C[C@]1(C(=O)N2CCCCC2)N=C(c2ccc(OCCCO)cc2)O[C@H]1c1ccccc1	1.33	-0.44 (inactive)	-9.22 (active)	0.926 (inactive)	2.74	1 (inactive)	0.131	0.595	1.1	0.279
CN(C)CCCCNC(=O)[C@H]1C[C@H]2C(=O)N[C@@H](CCCCN(C)C)C(=O)N2[C@H]1c1ccc(O)cc1	1.39	-2.61 (inactive)	-0.403 (inactive)	-1.41 (inactive)	-0.237	1.55 (inactive)	-0.192	0.774	0.343	-0.176
C=C[C@H](OC)[C@@H](O)c1ccc(OC)c(O)c1	-1.84	0.0615 (inactive)	0.242 (inactive)	-0.0251 (inactive)	-0.456	-0.0822 (inactive)	-0.0783	-0.81	-0.436	-0.258
